Mot1-301 SUMO – yeast Mot1-301 growth rescue at high temperature, primary screen, SUMOylation pathway inhibitor project, S. cerevisiae, ATP luminescence, 38.5C; S. cerevisiae Mot1-301 growth rescue; percent above DMSO median, 100 means doubled; growth rescue, % at 18.8 µM; 1% of 320,000 active; AID 2716, 2010;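 active = every valid replicate shows activation above 250% relative to neutral control wells; inactive = the rest, any valid replicate at or below 250%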
PfM18AAP inh-1 – PfM18AAP inhibitors, malaria aminopeptidase, primary screen, biochemical, QFRET, recombinant enzyme; M18 aspartyl aminopeptidase (Plasmodium falciparum 3D7); H-Glu-NHMec fluorogenic cleavage; inhibition, % at 7.35 µM; 1.2% of 290,000 active; AID 1822, 2009;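 active = inhibition above the campaign mean inhibition over all tested compounds plus 3 SD, cut at about 28% in these data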
ALR inh – inhibitors of human ALR sulfhydryl oxidase, primary screen, biochemical, H2O2 detection, HRP-luminol luminescence, single point; FAD-linked sulfhydryl oxidase ALR (Homo sapiens), P55789; purified ALR, DTT oxidation; inhibition, % (no concentration beside the values); 3.8% of 290,000 active; AID 485317, 2010;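 active = mean replicate inhibition above about 79%, with every replicate also reaching it, limit read from the data; inconclusive = only one of the two criteria met; inactive = mean below limit and not every replicate reaching it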
Target sequence (P55789 whole entry, looked up): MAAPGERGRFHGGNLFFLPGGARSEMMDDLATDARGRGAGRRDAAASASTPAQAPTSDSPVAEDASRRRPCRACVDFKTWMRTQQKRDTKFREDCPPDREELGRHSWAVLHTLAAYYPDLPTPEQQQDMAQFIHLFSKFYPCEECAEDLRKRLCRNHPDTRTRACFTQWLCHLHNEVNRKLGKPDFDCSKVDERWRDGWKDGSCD
HIF activator – HIF pathway transcriptional activators, primary screen, cell-based, U2OS HRE-luciferase, luminescence; activation, % at 7.5 µM (by protocol); U2OS HRE-luciferase reporter; normalized: DMSO 0%, desferrioxamine 100%; AID 1910, 2009; 0.32% of 300,000 active;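 active = mean activation of at least 10% of the iron chelator positive control signal, with at least half of replicates also reaching 10%; inconclusive = mean and replicate majority disagree about reaching 10%; inactive = mean and most replicates under 10%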
PfM18AAP inh-2 – PfM18AAP inhibitors, malaria aminopeptidase, confirmation, biochemical, QFRET, recombinant enzyme, triplicate; 28% of 2,400 active; inhibition, % at 7.35 µM; H-Glu-NHMec fluorogenic cleavage; shares compounds with PfM18AAP inh-1;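 active = mean inhibition over replicate wells above the hit cutoff set for the earlier primary screen, cut at about 29% in these data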
CTSL1 confirm – cathepsin L1 inhibitors, retest, confirmation, counter-screen for PFM18AAP inhibitor project, biochemical, QFRET, triplicate; shares compounds with PfM18AAP inh-1; purified cathepsin L1, Z-Leu-Arg-MCA fluorescence; inhibition, % at 5.96 µM; 2,400 tested, under 10 active; AID 2178, 2009;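 active = average inhibition across replicates above the hit cutoff set in the earlier primary screen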
Target sequence (P07711 whole entry, looked up): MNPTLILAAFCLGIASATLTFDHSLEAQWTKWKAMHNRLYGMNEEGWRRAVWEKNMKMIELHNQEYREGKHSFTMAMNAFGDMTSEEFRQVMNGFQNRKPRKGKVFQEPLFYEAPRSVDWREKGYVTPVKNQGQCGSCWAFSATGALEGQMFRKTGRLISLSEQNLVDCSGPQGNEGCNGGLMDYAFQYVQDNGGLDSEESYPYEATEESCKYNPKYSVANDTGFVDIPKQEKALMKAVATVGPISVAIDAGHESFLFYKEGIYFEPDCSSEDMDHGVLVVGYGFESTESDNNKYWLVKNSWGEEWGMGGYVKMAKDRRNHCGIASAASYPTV
Large screens that a line does not name were inactive (follow-up assays come after a bar, where shown). Shown are actives, neighbours in structure and some others; about 5.3% of the full set was active somewhere.

CCOC(=O)C1CCN(C(=O)CSC2=NCCS2)CC1	none
Cc1ccc(OCCSc2nc3ccccc3n2CC(=O)O)cc1	none (no result: ALR inh)
COc1ccc(OC)c(S(=O)(=O)Nc2ccc(-c3ccc4nncn4n3)cc2)c1	none (no result: PfM18AAP inh-1)
COc1ccc(/C=C2\SC(=S)N(N3C(=O)CCC3=O)C2=O)cc1O	PfM18AAP inh-1 32 | PfM18AAP inh-2 inactive | CTSL1 confirm inactive
O=C(O)c1ccnc(SCC(=O)c2ccccc2)c1	PfM18AAP inh-1 49.8 (no result: ALR inh) | PfM18AAP inh-2 inactive | CTSL1 confirm inactive
Cc1cc(C)c2oc(=O)cc(CN3CCOCC3)c2c1	none (no result: Mot1-301 SUMO)
CC12CCC(C(=O)Nc3cccc4ccccc34)(C1Br)C2(C)C (centres undefined)	none
CC(=O)Nc1ccc(S(=O)(=O)NC2(C(F)(F)F)C(=O)Nc3c2c(=O)[nH]c(=O)n3Cc2ccco2)cc1 (centres undefined)	none
S=C(Nc1ccccc1)N(CCN1CCOCC1)Cc1cccc(Cl)c1	none (no result: ALR inh)
COc1cc(/C=N/NC(=O)c2ccc(CSc3nncn3C)cc2)ccc1OCC(=O)N1CC(C)OC(C)C1 (centres undefined)	none (no result: Mot1-301 SUMO)
COc1ccccc1-n1cc(-c2ccc(C)cc2)[nH]c1=S	none
O=c1ccc2[n+]([O-])c3ccc(O)cc3oc-2c1	PfM18AAP inh-1 39 (no result: Mot1-301 SUMO, ALR inh) | PfM18AAP inh-2 inactive | CTSL1 confirm inactive
CC1(C)Cc2c(c(N3CCOCC3)nc3sc(C(=O)Nc4ccc(Cl)cc4)c(N)c23)CO1	PfM18AAP inh-1 40 (no result: ALR inh) | PfM18AAP inh-2 inactive | CTSL1 confirm inactive
COC(=O)Nc1nc(Sc2ncc(C(F)(F)F)cc2Cl)n[nH]1	PfM18AAP inh-1 69 | PfM18AAP inh-2 70 | CTSL1 confirm inactive
O=P(COCCOCCOCP(=O)(c1ccccc1)c1ccccc1)(c1ccccc1)c1ccccc1	none
Cc1c(NC(=O)c2ccccc2)c(=O)n(-c2ccccc2)n1C	none
COc1ccc(Nc2nc(N/N=C/c3ccc(N(C)C)cc3)nc(C)c2[N+](=O)[O-])cc1	PfM18AAP inh-1 49, HIF activator inconclusive | PfM18AAP inh-2 inactive | CTSL1 confirm inactive
COc1cc(C)c(NC(=O)C(=S)NCCc2ccccc2)cc1C	PfM18AAP inh-1 48 | PfM18AAP inh-2 inactive | CTSL1 confirm inactive
Cn1c(O)c(/C=N/NC(=O)c2cc3ccccc3cc2O)c2ccccc21	PfM18AAP inh-1 32, HIF activator inconclusive (no result: ALR inh) | PfM18AAP inh-2 inactive | CTSL1 confirm inactive
COc1c(Br)cc(/C=N/n2c(-c3ccccc3)n[nH]c2=S)c(O)c1Br	PfM18AAP inh-1 45 | PfM18AAP inh-2 inactive | CTSL1 confirm inactive
O=C1CCNc2c(Cl)cc(Cl)cc21	none (no result: ALR inh)
CCOC(=O)NNc1ccc(C(F)(F)F)cn1	PfM18AAP inh-1 56 | PfM18AAP inh-2 35 | CTSL1 confirm inactive
O=[N+]([O-])c1cccc(-c2cn(-c3ccccc3)c(=S)[nH]2)c1	PfM18AAP inh-1 50 | PfM18AAP inh-2 50 | CTSL1 confirm inactive
O=C(O)c1cccc2c1C(=O)c1ccc(-c3ccc(F)cc3F)cc1S2(=O)=O	none (no result: PfM18AAP inh-1, HIF activator)
O=C(CN1C(=O)NC2(CCCC2)C1=O)OCCOc1ccc(Cl)cc1Cl	none (no result: PfM18AAP inh-1, ALR inh)
Cc1ccc(/C=N/n2c(-c3ccc(Cl)cc3)n[nH]c2=S)o1	PfM18AAP inh-1 32 | PfM18AAP inh-2 inactive | CTSL1 confirm inactive
O=C(N/N=C/c1coc2ccccc2c1=O)c1cccc([N+](=O)[O-])c1	none
CCOC(=O)c1ncn2c1[C@@H]1CCNC1C(=O)c1cc(OC)ccc1-2 (some centres undefined)	none (no result: PfM18AAP inh-1, HIF activator)
Cc1nc(N)sc1-c1csc(N(C)c2ccc(O)cc2)n1	PfM18AAP inh-1 33 | PfM18AAP inh-2 inactive | CTSL1 confirm inactive
Cc1c(C#N)c(O)n(CCO)c(=O)c1N=Nc1ccc(S(N)(=O)=O)cc1	PfM18AAP inh-1 35 | PfM18AAP inh-2 inactive | CTSL1 confirm inactive
COCCn1c(C)cc(C(=O)COC(=O)c2ccc3ncsc3c2)c1C	HIF activator inconclusive
COc1ccc(C2Nc3cccc4cccc(c34)N2)cc1Br	PfM18AAP inh-1 35 | PfM18AAP inh-2 inactive | CTSL1 confirm inactive
Cc1ccc(C2=NNC(=O)C(P(=O)(c3ccccc3)c3ccccc3)C2)cc1 (centres undefined)	none
Cc1c(Cl)cccc1N1C(=O)CC(N(O)c2ccccc2)C1=O (centres undefined)	PfM18AAP inh-1 33 | PfM18AAP inh-2 inactive | CTSL1 confirm inactive
COc1ccc(-n2c(O)c(/C=C3\C=Nc4ccccc43)c(=O)[nH]c2=O)cc1	PfM18AAP inh-1 32 (no result: Mot1-301 SUMO, ALR inh) | PfM18AAP inh-2 inactive | CTSL1 confirm inactive
N#Cc1c(NC(=O)CSc2ccccn2)oc(-c2ccccc2)c1-c1ccccc1	PfM18AAP inh-1 50 (no result: ALR inh) | PfM18AAP inh-2 inactive | CTSL1 confirm inactive
COc1cccc(-c2cc(C(F)(F)F)n3ncc(C(=O)O)c3n2)c1	none
Cc1cccc(C)c1N1CCN(CCn2c(=S)[nH]c3ccccc3c2=O)CC1	none
S=c1[nH]nc(Cc2n[nH]c(=S)n2-c2ccccc2)n1-c1ccccc1	PfM18AAP inh-1 35.4, ALR inh 93.4 | PfM18AAP inh-2 inactive | CTSL1 confirm inactive
COc1cccc(N2CCN(c3ccc4nnc(CCC(=O)Nc5cccc(C(C)=O)c5)n4n3)CC2)c1	none
CCCCOCC(O)CCc1n[nH]c(=S)n1-c1ccccc1 (centres undefined)	none (no result: ALR inh)
Cc1ccc(C(=O)OCc2nnc(-c3ccccc3)o2)cc1S(=O)(=O)N1CCOCC1	none (no result: Mot1-301 SUMO, PfM18AAP inh-1, ALR inh)
CSc1ccc(S(=O)(=O)Nc2ccc(S(=O)(=O)Nc3ccc(C)cc3)cc2)cc1	none
S=c1nc[nH]c2c1ncn2C1CCCC1	none | PfM18AAP inh-2 inactive | CTSL1 confirm inactive
Cc1ccc([N+](=O)[O-])cc1-c1[nH]c(-c2ccc(O)c(O)c2)nc1-c1ccccc1	PfM18AAP inh-1 73, ALR inh 97 | PfM18AAP inh-2 74 | CTSL1 confirm inactive
O=C(Nc1nccs1)c1ccc(CSc2ccccc2)o1	none
O=C(N/N=C/c1coc2ccccc2c1=O)c1cc(O)cc(O)c1	PfM18AAP inh-1 39 (no result: Mot1-301 SUMO, ALR inh, HIF activator) | PfM18AAP inh-2 inactive | CTSL1 confirm inactive
Cc1cccc(N2CCN(C(=O)Cn3sc4nc(C)cc(C)c4c3=O)CC2C)c1 (centres undefined)	PfM18AAP inh-1 49, ALR inh 95 | PfM18AAP inh-2 inactive | CTSL1 confirm inactive
CNC(=O)COc1coc(CN2CCN(c3ccccc3OC)CC2)cc1=O	none
COc1ccccc1-c1cn(-c2ccccc2)c(=S)[nH]1	none (no result: ALR inh)
Cc1ccc(N2C(=O)c3ccccc3C2C(=O)c2cc(C)ccc2O)cc1 (centres undefined)	PfM18AAP inh-1 55 | PfM18AAP inh-2 inactive | CTSL1 confirm inactive
COC(=O)c1ccc(NC(=O)c2cccnc2)cc1	none
COc1cccc(/C=N/Nc2nc(Nc3ccc([N+](=O)[O-])cc3)nc(N3CCCC3)n2)c1O	none
